Reference: PubChem BioAssay AID1851 (National Center for Advancing Translational Sciences (NCATS), 2009)
The whole screen tested about 16,000 compounds, of which about 2,600 (16%) were called active. About 20% were inconclusive and are not listed. A selection follows. Unmarked numbers belong to inactive results. Calls come from the whole dose curve; as a rule, active = well fitted curve in the direction sought with a large enough effect; inconclusive = small, poorly fitted or top-dose-only effect, or effect the other way; inactive = no such curve, though single readings can be large or run the other way.

Target: Cytochrome P450 2D6 (Homo sapiens) (UniProt P10635)
Experiment: Cytochrome panel assay with activity outcomes
Conditions: recombinant CYP, pro-luciferin dealkylation, luminescence, p450-cyp2d6; series mostly up to 57.1 µM; activity, negative = inhibition: at the top concentration
% is set by controls: 0 for no effect and ±100 for the full control effect.

Cytochrome P450 2D6 (Homo sapiens), sequence (P10635 whole entry, looked up): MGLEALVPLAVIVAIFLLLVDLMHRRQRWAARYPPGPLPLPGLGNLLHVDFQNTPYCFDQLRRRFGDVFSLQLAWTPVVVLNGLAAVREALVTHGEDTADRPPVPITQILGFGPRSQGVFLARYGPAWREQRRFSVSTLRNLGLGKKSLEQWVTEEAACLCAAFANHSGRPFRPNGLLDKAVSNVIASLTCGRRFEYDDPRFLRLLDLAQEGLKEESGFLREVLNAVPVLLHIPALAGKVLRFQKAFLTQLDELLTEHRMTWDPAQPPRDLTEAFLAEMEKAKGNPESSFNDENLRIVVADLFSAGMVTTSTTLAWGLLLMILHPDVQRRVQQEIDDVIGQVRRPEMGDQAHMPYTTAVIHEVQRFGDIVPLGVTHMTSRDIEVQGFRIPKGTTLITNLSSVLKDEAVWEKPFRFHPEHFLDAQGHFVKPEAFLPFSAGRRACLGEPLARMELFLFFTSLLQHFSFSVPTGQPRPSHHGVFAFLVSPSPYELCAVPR

| Compound | activity, negative = inhibition | AC50 |
| --- | --- | --- |
| O=C(O)c1ccc(OCc2ccccc2)c(Cl)c1 | 4.91% [at 11.4 µM] |  |
| NCCSS(=O)(=O)CCN | 27.6% [at 11.4 µM] |  |
| NC(Cc1ccccc1)=NCC(=O)O | 9.41% [at 11.4 µM] |  |
| CCc1ccc(C(=O)COC(=O)c2cccc(N3C(=O)c4c(C)nc5ccccc5c4C3=O)c2)cc1 | 0.173% |  |
| Cc1ccc(S(=O)(=O)N(C)CC(=O)O/N=C(\N)c2ccccn2)cc1 | -1.23% |  |
| C[C@@]12CCC(=O)C=C1CC[C@H]1[C@@H]2[C@@H](O)C[C@]2(C)[C@@H]1CC[C@@]2(O)C(=O)CO | 17% [at 11.4 µM] |  |
| COc1ccc(C(=O)Nc2ccc(Cl)cc2C(=O)NCCN2CCOCC2)cc1 |  | 1260 nM (active) |
| O=C1CCCN1CC(CN1CCOCC1)Sc1nnnn1-c1ccccc1 (configuration not stated) | -23.8% |  |
| O=c1cc(N2CCN(c3cccc(Cl)c3)CC2)[nH]c(=O)n1C1CCCCC1 | -5.39% |  |
| N#Cc1cccc(-c2cc(-n3ccnc3)ncn2)c1 | -20.9% |  |
| CO[C@@H]1COC(=O)[C@H]2CCCN2C(=O)[C@@H](C)COC(=O)[C@H](COCc2ccccc2)NC(=O)C/C=C\[C@H]1C | 1.71% [at 11.4 µM] |  |
| N#Cc1cccc(-c2cc(NCc3ccccc3)ncn2)c1 | -10.1% |  |
| CN(C)C(=O)c1ccc(-c2nccc(NCc3cccnc3)n2)cc1 | -5.03% |  |
| S=c1c2[nH]cnc2ncn1CCSc1ncnc2nc[nH]c12 | 8.54% [at 11.4 µM] |  |
| Cc1nc(-c2c(C(F)(F)F)noc2-c2ccc(O)cc2O)cs1 |  | inactive |
| COc1ccc(NC(=O)N2CCCC3(CCN(S(C)(=O)=O)CC3)C2)cc1 | -0.845% |  |
| CCNc1ncc2nc(-c3ccc(OC)cc3)c(=O)n(Cc3cccc(OC)c3)c2n1 | -8.05% |  |
| Cn1c(O)c(C(C#N)=C2N=c3ccccc3=N2)c2ccccc21 |  | 7080 nM (active) |
| OCCN1CCN(c2nc(N3CCCCC3)nc(N3CCCCC3)n2)CC1 | -15% |  |
| O=C(O)[C@@H](O)[C@@H](O)[C@@H](O)[C@@H](O)c1nc2ccccc2s1 | -1.94% [at 11.4 µM] |  |
| CSCC[C@H](NC(=O)c1nn(C)c(=O)c2ccccc12)c1nc2ccccc2[nH]1 | -14.5% |  |

| Compound | activity, negative = inhibition | AC50 |
| --- | --- | --- |
| CCCC(O)(CCC)C(=O)NN1CCCCC1 | 17.5% |  |
| Cc1ccc(S(=O)(=O)Oc2ccc(/C=C(/NC(=O)c3ccccc3)C(=O)Nc3ccccc3)cc2)cc1 | 23.4% |  |
| CCOC(=O)c1ccc(-c2ccc(CO)o2)cc1 | -15% |  |
| CN(C)CC(C)(C)CN1c2ccccc2Sc2ccccc21 |  | 200 nM (active) |
| CSC1=N/C(=C\c2ccc(C)cc2)C(=O)S1 | 7.54% |  |
| O=C(c1cnccn1)N1CCC[C@@]2(CCN(c3ccncc3)C2)C1 | 4.46% |  |
| Cc1nnc(S(=O)(=O)c2ccc(N=Nc3c(N)nc(N)nc3N)cc2)s1 | 18% [at 11.4 µM] |  |
| CC1(C)CC(=O)C(CCC(=O)c2ccccc2)C(C)(C)N1 (configuration not stated) |  | 891 nM (active) |
| COc1cccc(Nc2ncc3nc(-c4cc(F)cc(F)c4)c(=O)n(CCC#N)c3n2)c1 | -5.95% |  |
| O=C1CCCCC(=O)c2ccccc2N1 | -11.6% |  |
| OCCCNc1ncnc2[nH]ncc12 | 15.1% [at 11.4 µM] |  |
| CCOC(=O)N/N=C1/C[C@@H](O)[C@@H](O)[C@@H]2[C@@H]3C(=O)N(c4cccc(Oc5ccccc5)c4)C(=O)[C@H]3CC[C@@H]12 | 4.14% [at 11.4 µM] |  |
| CN(C(=O)CN(CCO)CC(=O)N(C)C(C)(C)Cc1ccccc1)C(C)(C)Cc1ccccc1 |  | 3160 nM (active) |
| Cc1ccc(C)c(-c2cc(C(=O)Nc3nccs3)c3ccccc3n2)c1 | -20.1% |  |
| CC(C)CN(Cc1c(O)ccc2c3c(c(=O)oc12)CCC3)CC(C)C |  | 224 nM (active) |
| Cc1cc[n+](CC(=O)Nc2cc(C(F)(F)F)ccc2Cl)cc1 |  | 224 nM (active) |
| COc1ccc2[nH]cc(CCNc3ccnc(-c4ccc(N(C)C)cc4)n3)c2c1 |  | 10000 nM (active) |
| Cc1ccc([C@@]2(C)CC/C(=N/N=C3\CC[C@](C)(c4ccc(C)c(C)c4)c4cc(C)c(C)cc43)c3cc(C)c(C)cc32)cc1C | -2.73% [at 11.4 µM] |  |
| C=CCOc1cccc(/C=N/NC(=O)C(=O)NCc2ccco2)c1 | -29.4% |  |
| COc1cccc(-c2cncnc2NCCc2c[nH]c3ccc(OC)cc23)c1 |  | 2510 nM (active) |
| CN(Cc1ccco1)c1cc(-c2ccccc2Cl)ncn1 | -15.6% |  |

| Compound | activity, negative = inhibition | AC50 |
| --- | --- | --- |
| COC(=O)CN1C(=O)S/C(=C/c2ccc(N3CCCCC3)o2)C1=O | -25.5% |  |
| CC(C)(C)c1ccc(C(=O)Nc2ccc(NC(=O)c3ccco3)cc2)cc1 | -9.98% |  |
| CN(C)CCNS(=O)(=O)N(C)C | 5.07% [at 11.4 µM] |  |
| O=c1[nH][nH]c(C(F)(F)F)c1C=Nc1ccccc1Cl | 3.6% |  |
| COc1cc(/C=N/NC(=O)c2cccs2)ccc1OCc1ccccc1 |  | inactive |
| COc1cc(C2C(C#N)=C(N)N(Nc3ccccc3)C3=C2C(=O)CC(C)(C)C3)ccc1OCc1ccccc1 (configuration not stated) | -12.7% |  |
| Cc1cccc(N2CCN(C(=O)CSCc3c(C)noc3C)CC2)c1C | -27.5% |  |
| CCOC(=O)C1=NOC(CNC(=O)C2=NOC(CNC(=O)c3c(-c4ccccc4Cl)noc3C)C2)C1 (configuration not stated) |  | inactive |
| O=C1C2=C(Nc3cc([N+](=O)[O-])ccc3N2)O[C@@H]1c1c[nH]c2ccc(COc3ccccc3)cc12 | 5.7% [at 11.4 µM] |  |
| CC(C)N=c1cc2n(-c3ccc(Cl)cc3)c3ccccc3nc-2cc1Nc1ccc(Cl)cc1 |  | 2510 nM (active) |
| O=c1ncn(-c2ccccc2F)c2ncccc12 | 23.3% |  |
| COc1ccc(Cc2nc3ccc(S(=O)(=O)N4CCOCC4)cc3[nH]2)cc1OC | -0.602% |  |
| COCC(=O)N1CCC2(CCCN(C(=O)Nc3ccccc3)C2)CC1 | 3.41% |  |
| CNc1nc(-c2cccc(C#N)c2)nc2ccccc12 | 8.46% |  |
| Cc1cc(C(F)F)n2nc(C(=O)Nc3sc4c(c3C#N)CCC(C)C4)nc2n1 (configuration not stated) | -32.8% |  |
| O=C(O)CCc1ccc(-c2ccccc2)[nH]1 | 3.02% [at 11.4 µM] |  |
| O=C(CCc1nc(-c2ccccc2)c(-c2ccccc2)o1)OCc1ccc(Cl)cc1 | -26.9% |  |
| Cc1ccccc1C(=O)NN(C)c1nc2ccccc2nc1C(F)(F)F | 20.4% |  |
| CCn1c(SCC(=O)Nc2sc3c(c2C(N)=O)CCC(C)C3)nnc1-c1ccco1 (configuration not stated) | 6.66% |  |
| CCCCc1cc(=O)oc2cc(OCC(=O)N(CC)CC)ccc12 |  | 12600 nM (active) |
